# Source: PubChem BioAssay (National Center for Advancing Translational Sciences (NCATS))
# FEN1 inhibitor: qHTS Assay for the Inhibitors of Human Flap endonuclease 1 (FEN1) | P39748 | Recombinant FEN1 flap cleavage, fluorescence, 15 min | Potency, µM (titrated, usually from 114 µM), inactives show top-dose activity change, negative = inhibition, usual class: inhibitors | actives 0.35% (n = 390,000); further: potency means the concentration at half of the fitted maximal effect; nearly all actives have a fitted effect of over 65% in size
# Target sequence (P39748 whole entry, looked up): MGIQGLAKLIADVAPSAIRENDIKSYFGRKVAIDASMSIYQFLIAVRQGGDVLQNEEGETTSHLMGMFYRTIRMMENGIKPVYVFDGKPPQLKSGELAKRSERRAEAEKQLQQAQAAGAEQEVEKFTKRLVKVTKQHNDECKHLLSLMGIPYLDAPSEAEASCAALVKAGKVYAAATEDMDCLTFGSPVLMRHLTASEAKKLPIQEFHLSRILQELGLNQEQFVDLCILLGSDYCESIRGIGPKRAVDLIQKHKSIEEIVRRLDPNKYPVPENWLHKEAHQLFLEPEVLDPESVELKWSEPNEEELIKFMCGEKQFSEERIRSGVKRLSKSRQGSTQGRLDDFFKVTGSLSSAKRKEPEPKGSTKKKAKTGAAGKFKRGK
#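 Quantitative HTS format: each compound was titrated, incubated with 10 nM nuclease for 15 min at room temperature, then challenged with flap substrate at 50 nM final. Signal change over 15 min gave concentration–effect curves.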
# APE1 inh: qHTS Assay for Inhibitors of the Human Apurinic/apyrimidinic Endonuclease 1 (APE1) | Potency, µM (top dose mostly 65.8 µM), without a hit: at the highest dose activity change, negative = inhibition, usual class: inhibitors | recombinant APE1, TAMRA/BHQ-2 abasic DNA cleavage fluorescence | actives 0.35% (n = 350,000);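 further: potency means the concentration at half of the fitted maximal effect; plate controls were vehicle for no effect and reference inhibitor for full effect; nearly all actives have a fitted effect of over 55% in size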
#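 Quantitative HTS: incision of a TAMRA/BHQ-2 double-stranded substrate bearing a tetrahydrofuran abasic site by 0.75 nM APE1 raises fluorescence. Substrate 50 nM final, added after 15 min compound preincubation at room temperature; progress as third-minus-first kinetic read difference.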
# GCN5L2 inh: qHTS Assay for Inhibitors of GCN5L2. actives 0.21% (n = 390,000). GCN5L2 HAT assay, ThioGlo1 CoA-SH fluorescence. Potency, µM (titrated, usually from 58.9 µM), without a hit: top-dose activity change, negative = inhibition, actives largely listed as inhibitors; further: potency means the concentration at half of the fitted maximal effect
#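 Preincubate 20nM GCN5L2 with compound 15 min, RT → add 50uM ThioGlo1 + 75uM H3(1-25) + 70uM acetyl-CoA → read fluorescence 0 and 20 min. Primary qHTS; fluorescent artifacts likely.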
# PI5P4K alpha inh: qHTS for Inhibitors of phosphatidylinositol 5-phosphate 4-kinase (PI5P4K); PI5P4Kalpha enzyme, ADP-Glo luminescence, 60 min; hits give low values; actives 1.2% (n = 330,000); Phosphatidylinositol 5-phosphate 4-kinase type-2 alpha (Homo sapiens), P48426; max response, %; AID 652105, 2013; active means max response of -50% or lower; inconclusive means between -30% and -50%; inactive means -30% or higher; further: value at the top dose of about 77 µM
#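 Reactions run in 0.038 M HEPES pH 7.4, 0.28 mM EGTA, 0.1% CHAPS and 5% DMSO, with PI5P4Kalpha, substrate, compound and 5 microM ATP final, one hour at room temperature. Readout is ADP-Glo luminescence.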
# BLM helicase inh: qHTS Assay for Inhibitors of Bloom's syndrome helicase (BLM); RecQ-like DNA helicase BLM (Homo sapiens), P54132; recombinant BLM DNA unwinding, fluorescence dequenching; Potency, µM (highest dose often 56.1 µM), for inactives: at the top dose activity change, negative = inhibition, usual class: inhibitors; actives 0.2% (n = 350,000);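 further: potency means the concentration at half of the fitted maximal effect; plate controls were vehicle for no effect and no enzyme for full effect; nearly all actives have a fitted effect of over 35% in size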
# RECQ1 inh-1: qHTS Assay for Inhibitors of RecQ-Like Dna Helicase 1 (RECQ1) | AID 2549, 2010 | RECQ1 DNA unwinding, red fluorescence kinetic read | Potency, µM (top dose mostly 57.3 µM), for inactives: at the highest dose activity, negative = inhibition, hits mostly inhibitors | actives 0.54% (n = 240,000) | ATP-dependent DNA helicase Q1 (Homo sapiens), P46063;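 further: potency means the concentration at half of the fitted maximal effect; plate controls were vehicle for no effect and no enzyme for full effect; nearly all actives have a fitted effect of over 30% in size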
#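 50 nM RECQ1T1 preincubated 15 min with compound in Tris pH 8.0 buffer with MgCl2, DTT, Tween-20 and 2.5 ug/ml poly(dI-dC); started with 200 nM TAMRA/BHQ-2 forked duplex and 2 mM ATP. Unwinding read as fluorescence (525/598 nm), two reads 2 h apart.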
# RECQ1 inh conf: Confirmation qHTS Assay for Inhibitors of RecQ-Like Dna Helicase 1 (RECQ1); shares compounds with RECQ1 inh-1; RECQ1 helicase DNA unwinding, fluorescence; Potency, µM (titrated, usually from 229 µM), inactives show at the highest dose activity change, negative = inhibition, actives largely listed as inhibitors; actives 28% (n = 610); further: potency means the concentration at half of the fitted maximal effect; nearly all actives have a fitted effect of over 45% in size
# RECQ1 inh-2: Confirmation qHTS Assay for Inhibitors of RecQ-Like Dna Helicase 1 (RECQ1) - Round 2 Cherry Picks; shares compounds with RECQ1 inh-1; recombinant RECQ1 DNA unwinding, red fluorescence; Potency, µM (series often up to 119 µM), without a hit: at the highest dose activity, negative = inhibition, actives largely listed as inhibitors; actives 15% (n = 1,100); AID 504841, 2011; further: potency means the concentration at half of the fitted maximal effect; nearly all actives have a fitted effect of over 50% in size
# The depositor's hits bear a star; i = inactive; u = inconclusive; x = no result shown; [ ] = dose if it differs, or a comment. Hits are enriched below; roughly 1.5% of the tested compounds scored in any of these assays. Unless noted, the call rests on the fitted dose curve; in most records, active means well fitted curve in the direction sought with a large enough effect; inconclusive means small, poorly fitted or top-dose-only effect, or another doubt; inactive means no such curve, though single readings can be large; an effect the other way counts as inactive or inconclusive. Unless noted, on the % scale 0 is the no-effect control and ±100 the full control effect.
SMILES,FEN1 inhibitor,APE1 inh,GCN5L2 inh,PI5P4K alpha inh,BLM helicase inh,RECQ1 inh-1,RECQ1 inh-2,others
CN(C)C1C(=O)C(C(N)=O)=C(O)[C@@]2(O)C(=O)C3=C(O)c4c(O)ccc(Cl)c4[C@@H](O)C3C[C@@H]12 (stereo partly drawn),x,-12%,x,x,x,-8%,x,
Cc1sc2nc(SCC(=O)Nc3ccccc3F)[nH]c(=O)c2c1C,-12%,39%,-4%,-3,-5%,x,x,
COc1ccc(-c2nc3cnc(N4CCOCC4)nc3n(-c3ccc(OC)cc3)c2=O)cc1,x,14µM*,u,x,-16%,u,-4%,
COc1ccc(CCn2c(N)c(C(=O)NCc3ccco3)c3nc4ccccc4nc32)cc1OC,u,u,u,x,-10%,u,-5%,
Cc1cc(NC(=O)c2sc(Nc3ccc(F)c(Cl)c3)nc2N)no1,-8%,-2%,-1%,u,-5%,11%,x,
COC(=O)CCC(=O)OC1(C)C(=O)C2=COC(c3ccc(OC)cc3)=CC2=C(Br)C1=O (stereo not drawn),35µM*,u,-5%,-79*,0%,u,56µM*,
CCOC(=O)c1nn(-c2ccc(OC)cc2)c(=O)c2c(N)scc12,-17%,27%,u,x,-11%,-1%,x,
O=C(CSc1nc2c([nH]c3ccccc32)c(=O)n1-c1ccc(F)cc1)NCc1ccc(F)cc1,10%,x,11%,x,1%,x,x,
O=C(CSc1ccsc1[N+](=O)[O-])NC1CCCC1,4%,-4%,-13%,u,-8%,-5%,x,
Cc1cc(/C=C\c2nc(O)c([N+](=O)[O-])c(=O)[nH]2)c(C)n1-c1ccccc1,u,u,-7%,-63*,-16%,25µM*,u,
Cc1[nH]c2ccccc2c1/C=C/c1c(C)[nH]c2ccccc12,-4%,x,x,x,x,x,x,
Cc1cc(=O)[nH]c(SCC(=O)/C=C2\N(C)c3ccccc3C2(C)C)n1,7%,-11%,-4%,-10,1%,32µM*,-50%,
C[C@H](O)C(N)C(=O)O (stereo partly drawn),x,12%,41%,x,-2%,-3%,x,
Cc1ccnc2ccc(F)cc12,-10%,x,x,x,x,x,x,
CCCCCCOC1(c2ccccc2)OC(=O)c2ccccc21 (stereo not drawn),-2%,12%,0%,5,-8%,40µM*,-14%,
